Shiga toxin inh: A qHTS for Small Molecule Inhibitors of Shiga Toxin | Vero cells, Shiga toxin protein synthesis inhibition reporter | inhibition, % at 38.7 µM | actives 9.2% (n = 290,000); in the data active means inhibition mostly above about 28%, no sharp cut-off; inactive means mostly below about 43%; further: 0% is about no effect
HCV inhibitor: qHTS Assay for Inhibitors of Hepatitis C Virus (HCV); Huh7.5.1 HCVcc-Cre infection, luciferase reporter, 44 h; Potency, µM (top dose mostly 41.8 µM), for inactives: at the highest dose activity change, negative = inhibition, actives largely listed as inhibitors; actives 3.4% (n = 340,000); AID 651820, 2012; further: potency means the concentration at half of the fitted maximal effect; on the % scale 0 is the no-effect control and ±100 the full control effect
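Seed cells (1,000/well) for 4 h; treat with compound and infect with HCVcc-Cre, moi about 0.5. Incubate 44 h, then detect luciferase activity.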
Cycloheximide cs: Cycloheximide Counterscreen for Small Molecule Inhibitors of Shiga Toxin; actives 12% (n = 300,000); cell reporter, cycloheximide protein synthesis inhibition counterscreen; max response, %; in the data active means max response mostly above about 13%, no sharp cut-off; inactive means mostly below about 14%; further: read at 38.3 µM for the half of the compounds with a filed dose; 0% is about no effect
Pf growth 48h: Primary qHTS for delayed death inhibitors of the malarial parasite plastid, 48 hour incubation; Potency, µM (doses to about 28.7 µM), for the others: at the highest dose activity change, negative = inhibition, hits mostly inhibitors; actives 5.9% (n = 310,000); P. falciparum luciferase growth in erythrocytes, 48 h; further: potency means the concentration at half of the fitted maximal effect; on the % scale 0 is the no-effect control and ±100 the full control effect
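A one-generation exposure of luciferase-tagged malaria parasites in RPMI 1640/Albumax erythrocyte culture, 37 C and 5% CO2. Inhibition is inferred from decreased luminescence after adding detection reagent.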
Pf growth 96h: Primary qHTS for delayed death inhibitors of the malarial parasite plastid, 96 hour incubation | Potency, µM (titrated, usually from 28.7 µM), for the others: at the top dose activity change, negative = inhibition, usual class: inhibitors | AID 504834, 2011 | P. falciparum luciferase reporter growth, 96 h | actives 6.9% (n = 320,000); further: potency means the concentration at half of the fitted maximal effect; on the % scale 0 is the no-effect control and ±100 the full control effect
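Compounds incubated with erythrocytes infected by luciferase-expressing P. falciparum (2% hematocrit, 0.05% parasitemia final) for 96 hours, 37 C in 5% CO2. Growth inhibition scored as decreased luciferase luminescence.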
HCMV antiviral: qHTS Assay for inhibitors of the human cytomegalovirus (HCMV); activity change, negative = inhibition, % at 57.5 µM; AID 1259415, 2018; actives 4.5% (n = 410,000); HFF cells, HCMV-luciferase reporter, 72 h; hits give low values; in the data active means activity change below about -60%; inconclusive means no clear call, values can overlap the other calls; inactive means above about -39%; further: on the % scale 0 is the no-effect control and ±100 the full control effect
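Steps: HFFs plated, 16 h 37C; compounds added; HCMV-luciferase added to MOI 1 PFU/cell; 72 h 37C; OneGlo reagent, 5 min room temperature; luminescence read, normalized to controls.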
* = called active by the depositor; i = inactive; ? = inconclusive; . = no result given; [ ] = dose if it differs, or a comment. Compounds with a hit are over-represented: about 21% of the library has one in this group of screens. Unless noted, the call rests on the fitted dose curve; in most records, active means well fitted inhibition curve with a large enough effect; inconclusive means small, poorly fitted or top-dose-only effect, or another doubt; inactive means no such curve, though single readings can be large or run the other way.

SMILES | Shiga toxin inh | HCV inhibitor | Cycloheximide cs | Pf growth 48h | Pf growth 96h | HCMV antiviral
Cc1cccc(NC(=O)c2cc(NC(=O)c3ccco3)ccc2Cl)n1 | 21.2* | ? | 24.8 | 0.0% | -3.8% | -38.8
Cc1[nH]c2c(C)cccc2c1CCNC(=O)c1cc2ccccc2oc1=O | . | . | . | . | . | 19.2
CCCCc1ccc(Nc2ncccc2C#N)cc1 | 121.9* | 16.3% | 58.2* | 51.8% | 163.9% | 68.4
COc1ccc(/C=N/NC(=O)c2cc(-c3ccccc3)nc3ccccc23)c(C(=O)O)c1OC | 3.9 | -5.4% | -2.2 | 7.2% | 0.0% | 5.4
COc1ccc([C@@H](OC)[C@@]2(Cc3ccc(O)cc3)N=C(N)N(C)C2=O)cc1 | . | 2.0% | . | ? | -8.1% | 10.2
Cc1cccc(NC(=O)c2ccccc2Br)n1 | 28.0 | 4.9% | 13.3 | . | 11.7µM* | 19.7
COc1ccc(-c2nc3c(n2O)CCc2c-3no[n+]2[O-])cc1 | 23.3 | 11.4% | 13.3* | 60.6% | 50.5% | -68.3*
Fc1ccccc1OCCCn1ccnc1 | 20.2 | 10.4% | 1.6 | -3.0% | 299.7% | 17.2
CN(C)C(=S)Nc1ccc2c(c1)OCO2 | 32.8 | 12.4% | -1.8 | -21.4%[5.75 µM] | 9.4% | ?
Cc1cc2c(s1)c1cnn(Cc3ccccc3F)c(=O)c1n2Cc1ccccc1F | 6.7 | . | 14.8 | . | . | .
COc1ccc(NS(=O)(=O)c2cc(OCC(N)=O)c(C)cc2Cl)cc1 | -4.1 | -9.7% | -0.1 | 10.4µM* | 2.08µM* | -28.9
CCCc1ccc(C(=O)/C=C/N(C)C)cc1 | 41.7* | 2.5% | 13.5* | 289.7% | 18.2% | -5.0
Cc1cnc(NC(=O)c2ccc(F)c(S(=O)(=O)N3CCOCC3)c2)s1 | . | ? | . | ? | -42.9% | -104.9*
O=C(Cn1nc(C(F)(F)F)cc1C1CC1)NCc1ccccc1F | -3.5 | -14.1% | 0.5 | -4.1% | 9.4% | -68.6*
CCOC(=O)c1c(C)oc2nc(C)nc(Nc3cc(C)ccc3OC)c12 | . | . | . | . | . | 11.1
O=C(c1cc(C(=O)NCc2ccccc2)c(=O)n(Cc2ccccc2)c1)c1cc(Br)ccc1O | -1.1 | ? | -0.6 | 1.47µM* | 0.415µM* | -13.6
O=C(NCCN1C(=O)C2C3C=CC(C3)C2C1=O)Nc1ccccc1 (centres undefined) | 9.0 | 14.2% | 20.1 | . | ? | -5.0
COc1ccc(C(=O)OCc2csc(C)n2)c(O)c1 | 60.9* | -7.7% | 42.3* | 162.1% | 131.0% | -1.5
Cc1ccc(O)c(C(=O)c2cc(C(=O)NCc3ccccc3)c(=O)n(Cc3ccccc3)c2)c1 | -8.9 | ? | 11.5 | 3.7µM* | ? | 10.3
CCOc1cccc2cc(-c3csc(NC(=O)CCC(=O)NCCCN4CCC(C)CC4)n3)c(=O)oc12 | 83.4* | . | 40.7* | 195.0% | 37.2% | .
Cc1ccc(NC(=O)c2nc[nH]c2C(=O)N2CCc3ccccc3C2)cc1 | . | 3.1% | . | -0.7% | ? | -74.5*
COc1cccc(NC(=O)N(C)C[C@H]2OCc3cn(nn3)CCCC(=O)N([C@H](C)CO)C[C@@H]2C)c1 | . | . | . | . | . | -4.5
COc1ccc(S(=O)(=O)NCC2CCCN(Cc3ccc(O)cc3)C2)cc1 (centres undefined) | -3.0 | 5.4% | -3.4 | ? | 23.7% | -30.6
COc1cccc(CNC(=O)Cn2c(SCC(=O)Nc3ccc(F)cc3)nc3ccccc32)c1 | . | . | . | . | . | -37.1
CCc1cc(C(=O)OC)c(NC(=O)CN2CCN(C(=O)C3CCCO3)CC2)s1 (centres undefined) | -8.5 | . | -4.0 | ? | 0.657µM* | 6.6
SMILES | Shiga toxin inh | HCV inhibitor | Cycloheximide cs | Pf growth 48h | Pf growth 96h | HCMV antiviral
CCN(CC)S(=O)(=O)c1cccc(NC(=O)Nc2cccc(C(F)(F)F)c2)c1 | -7.4 | 2µM* | 5.2 | . | 4.15µM* | .
ClCc1nc2ccccc2n1Cc1ccccc1 | 10.8 | -5.7% | 0.1 | 6.57µM* | ? | ?
O=C(NCc1ccccc1)c1cc(-c2ccco2)on1 | 64.7* | -7.8% | 33.6* | 70.4% | 0.0% | 15.4
CN(Cc1ccccc1)C(=O)c1ccc(NC(=O)Cc2cccc(NC(=O)C3CCCN(C(=O)C4CCCCC4)C3)c2)cc1 (centres undefined) | . | 0.5% | . | ? | ? | 37.1
CCN(CC)CCCNC(=O)c1cc2c(=O)n(C)c3ccccc3c2n1C | 3.0 | -22.8% | -3.1 | . | 10.4µM* | 26.3
O=S(=O)(CCSc1ccc(C(F)(F)F)cn1)c1ccccc1 | 30.2 | -3.1% | 14.9 | ? | ? | -60.3*
Fc1ccc(-c2csc(=S)[nH]2)cc1 | 26.0 | -1.7% | 5.4 | 33.2%[5.75 µM] | -1.4% | -7.1
O=C(NC1CCCCC1)c1ccc(S(=O)(=O)NCc2cccnc2)cc1 | 16.2 | -22.5% | -2.4 | -12.3% | . | -60.8*
CCN(CC(=O)NC(c1ccccc1)c1ccccc1)Cc1nc2ccccc2c(=O)[nH]1 | 12.0 | ? | -2.4 | 11.7µM* | 7.38µM* | -4.1
CCOC(=O)CCC(=O)NCc1ccc2c(c1)cc(C)n2C | -25.9 | -3.1% | 0.6 | ? | 34.7% | 43.8
COc1cc(C(=O)N(C)CCOc2ccccc2)ccc1OCC(=O)Nc1cccc(C(F)(F)F)c1 | . | 2.82µM* | . | -20.2% | -8.7% | -69.4*
CCOC(=O)N1CCN(C(=O)c2cn(CC)c3ccc(S(=O)(=O)N4CC(C)CC(C)C4)cc3c2=O)CC1 (centres undefined) | -8.7 | -5.9% | -3.4 | ? | -7.3% | 22.4
Cc1ccc(C)c2c1[nH]c1ccc([N+](=O)[O-])cc12 | -11.5 | 10µM* | -4.3 | 19.0% | . | -30.0
Cc1c(/C=N/NC(=O)c2ccc3c(c2)OCO3)cnn1C | 31.5 | 6.8% | 10.6 | 1.9% | 8.8% | 44.7
Cc1cc(C)nc(SCNC(=O)c2ccc(F)cc2)n1 | -4.4 | -1.8% | -3.5 | 22.3% | 2.8% | 1.5
S=C(Nc1ccc(Cl)c(Cl)c1)N1CCOCC1 | 5.4 | 8.2% | 5.5 | 18.3% | 13.1% | -23.2
CNS(=O)(=O)c1cc(OCC(N)=O)c(C)cc1Cl | -5.2 | 21.4% | -0.1 | 19.0% | . | 57.1
COc1ccc(Oc2ccccc2/C=N/O)cc1 | -3.9 | ? | -2.8 | 35.3% | -6.1% | -38.0
CN(CC(=O)Nc1ccccc1Cl)C(=O)COC(=O)c1cc(S(=O)(=O)N(C)C)ccc1N1CCCC1 | . | -25.9% | . | 9.1% | 7.2% | -16.2
Cc1cc(C(=O)Nc2ccc3c(c2)OCCO3)nn1C(C)(C)C | 140.0* | -9.6% | 78.9* | 169.2% | 78.2% | 102.7
Cc1ccc(C(=O)COC(=O)C(C)N2C(=O)C3C4CCC(C4)C3C2=O)cc1 (centres undefined) | 4.1 | 10.7% | 10.8 | 10.1% | 8.28µM* | 1.5
